Hits are enriched below; roughly 0.57% of the tested compounds scored in any of these assays.
IMPase cell inh = qHTS Assay for Identifying the Cell-Membrane Permeable IMPase Inhibitors | Inositol monophosphatase 1 (Rattus norvegicus), P97697 | CHO-M1 cells, IP1 accumulation, HTRF TR-FRET ratio | inhibition (IP1 accumulation), % at 46.1 µM | 120,000 tested, under 10 active | AID 901, 2007; active means well fitted curve in the direction sought with a large enough effect in the signal ratio, not every such curve was filed as active; inconclusive means small, poorly fitted or top-dose-only effect, or a change in a side signal; inactive means no such curve, though single readings can be large or run the other way; the % refers to the signal ratio;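 further: cells stimulated with carbachol in lithium chloride buffer; plate controls were DMSO basal wells for no effect and reference inhibitor wells for full effect; higher means more IMPase inhibition seen as more IP1 and lower FRET ratio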
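CHO-M1, 2000 cells/well, cultured 16–30 h; cpd up to 46 uM; carbachol (50 uM solution, stimulation buffer w/ 50 mM LiCl, pH 7.4), 30 min 37C; IP-One TR-FRET, 10 min RT; Ex 320/Em 665, 620; Hill-fit AC50.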
IMPase Li cell = qHTS Assay for Identifying the Cell-Membrane Permeable IMPase Inhibitors: Potentiation with Lithium; CHO-M1 cells, IP1 TR-FRET (IP-One), carbachol + lithium; Potency, µM (top dose mostly 59.4 µM), without a hit: top-dose activity, negative = IMPase inhibition, most hits filed as inhibitors; hit rate 0.35% among 210,000;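 further: IP1 builds up when IMPase is blocked and the TR-FRET signal falls; potency means the concentration at half of the fitted maximal effect; plate controls were basal vehicle for no effect and high inhibitor control for full effect; nearly all actives have a fitted effect of over 50% in size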
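Test compounds were applied to CHO-M1 cells previously cultured for 16–30 h at 2000 per well. A small lithium amount accompanied them; after 30 min at 37C, IP1 was quantified by TR-FRET.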
12-hLO inh = qHTS Assay for Inhibitors of 12-hLO (12-human lipoxygenase); hit rate 0.12% among 150,000; purified 12-hLO, xylenol orange hydroperoxide absorbance; Polyunsaturated fatty acid lipoxygenase ALOX12 (Homo sapiens), P18054; AID 1452, 2008; Potency, µM (titrated, usually from 57.1 µM), inactives show at the top dose activity change, negative = inhibition, actives largely listed as inhibitors; further: potency means the concentration at half of the fitted maximal effect; nearly all actives have a fitted effect of over 55% in size
Target sequence (P18054 whole entry, looked up): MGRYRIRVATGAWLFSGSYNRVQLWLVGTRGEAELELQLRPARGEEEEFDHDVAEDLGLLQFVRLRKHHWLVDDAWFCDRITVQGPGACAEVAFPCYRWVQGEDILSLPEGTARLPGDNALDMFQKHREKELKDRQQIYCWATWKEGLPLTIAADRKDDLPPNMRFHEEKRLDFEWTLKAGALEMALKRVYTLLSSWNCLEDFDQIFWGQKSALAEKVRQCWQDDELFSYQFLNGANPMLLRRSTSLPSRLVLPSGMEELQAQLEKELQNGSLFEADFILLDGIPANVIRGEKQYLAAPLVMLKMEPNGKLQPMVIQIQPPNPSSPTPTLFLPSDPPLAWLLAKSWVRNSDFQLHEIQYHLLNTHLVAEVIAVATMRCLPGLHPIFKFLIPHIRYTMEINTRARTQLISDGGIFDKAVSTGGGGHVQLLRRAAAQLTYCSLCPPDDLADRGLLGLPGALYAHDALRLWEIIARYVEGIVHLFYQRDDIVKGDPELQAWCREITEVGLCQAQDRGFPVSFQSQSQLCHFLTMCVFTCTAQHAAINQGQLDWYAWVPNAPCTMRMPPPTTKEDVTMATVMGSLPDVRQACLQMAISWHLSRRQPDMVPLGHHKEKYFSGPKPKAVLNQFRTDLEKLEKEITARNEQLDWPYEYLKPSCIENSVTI
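Purified human 12hLO (150 nM final) was preincubated with compounds for 15 min at room temperature in 25 mM Hepes pH 7.0, 0.01% Triton X-100, then reacted with 40 uM arachidonic acid for 30 min. Hydroperoxide was detected with ferrous iron/xylenol orange.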
ALOX15B inhib = qHTS Assay for Inhibitors of 15-hLO-2 (15-human lipoxygenase 2). Potency, µM (series often up to 57.1 µM), inactives show top-dose activity change, negative = inhibition, actives largely listed as inhibitors. AID 881, 2007. Polyunsaturated fatty acid lipoxygenase ALOX15B (Homo sapiens), O15296. hit rate 0.56% among 110,000. purified 15hLO-2, xylenol orange hydroperoxide absorbance; further: potency means the concentration at half of the fitted maximal effect; nearly all actives have a fitted effect of over 60% in size
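Read-out: hydroperoxide product oxidises ferrous iron, measured as xylenol orange complex via the 573-to-405 nm absorbance ratio after 30 min. Reaction: 50 nM enzyme, 15 min compound preincubation, 45 uM arachidonic acid, 90 min RT, Hepes pH 7.5 with Triton X-100.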
* hit, by the source's call; ? = inconclusive; / = no result shown; ! = not confirmed by another sample; [ ] = remark or other dose. Unless noted, the call rests on the fitted dose curve; in most records, active means well fitted curve in the direction sought with a large enough effect; inconclusive means small, poorly fitted or top-dose-only effect, or another doubt; inactive means no such curve, though single readings can be large; an effect the other way counts as inactive or inconclusive. Unless noted, on the % scale 0 is the no-effect control and ±100 the full control effect.

SMILES	IMPase cell inh	IMPase Li cell	12-hLO inh	ALOX15B inhib
N#C/C(=C\c1ccc(N2CCOCC2)o1)c1ccccc1	3.6	27.5%[38.3 µM]	-13.6%	10µM*
Cc1cccc(NC(=O)c2sc3nc(-c4ccc(F)cc4)cn3c2C)n1	-3.0	14.1µM*	-4.5%	2.7%
COc1ccc(-n2c(-c3cccc(OC)c3)nc(=S)c3c2CCCC3)cc1	?	7.94µM*	3.6%	?
COc1cccc(Cn2nnc(C(=O)Nc3cc(C)ccc3OC)c2N)c1	9.6	25.1µM*	-7.1%	-0.6%
CC(C)(C)c1nc2c(C#N)c(-c3ccc(Cl)cc3)ccn2n1	11.5	36.1%[38.3 µM]	-1.8%	4.0%
c1ccc(N2CCN(c3cnccn3)CC2)nc1	4.9	/	-4.3%	-5.1%
Cc1onc(-c2ccccc2Cl)c1C(=O)Nc1nnc(-c2ccc(Br)cc2)s1	?	8.91µM*	-2.5%	-8.2%
Cc1ccc(C2C(C#N)=C(N)SC(N)=C2C#N)c(C)c1	0.4	7.94µM*	?	12.6µM*
CN(CCO)c1nc(N)c2c(N)nc3c(c2c1C#N)CC(=O)N3C1CCCC1	10.5	-6.7%[38.3 µM]	-5.2%	/
COc1ccc(S(=O)(=O)N(C)CC(=O)O)cc1C	/	/	2.2%	/
Cc1ccc(C(=O)O)cc1N1C(=O)c2cccc3cc(Br)cc(c23)C1=O	?	2.24µM*	-17.9%	-8.0%
CN(C)CCCN1C(=O)C(=O)/C(=C(/O)c2ccc(OCc3ccccc3)cc2)C1c1cccnc1 (configuration not stated)	4.8	11.8%[38.3 µM]	-3.1%	1.6%
Cc1ccc(C)c(NNC(N)=S)c1	/	1.2%	/	/
COc1ccc(OC)c(/C=N/N(C)c2ccccc2)c1	7.6	-3.8%[38.3 µM]	-25.7%	-20.4%
O=c1c(-c2ccccc2)coc2cc(O)cc(O)c12	/	15.3%	11.2µM*	4.8%
COCCNC(=O)c1cc(-c2cccnc2)nc2ccc(Br)cc12	-18.9	11.2µM*	7.0%	13.0%
CCCCc1ccc(C2C(C#N)=C(N)SC(N)=C2C#N)s1	?	-22.0%[38.3 µM]	?	12.6µM*
CC(C)C[C@@H](CC(=O)N[C@H](CC(=O)N[C@@H]1CCNC[C@H]1C(=O)N[C@H](CC(=O)N[C@@H](CCC(=O)O)CC(=O)O)CC(C)C)C(C)C)NC(=O)[C@@H]1CCCC[C@H]1N	/	2.8%	1.0%	/
N#Cc1c(Cl)nc(SCc2ccccc2)nc1-c1ccccc1	?	2.51µM*	-12.0%	?
COc1ccc(C2CC(=O)N3CN(c4ccc(C)c(Cl)c4)CSC3=C2C#N)cc1OC (configuration not stated)	-15.8	?	?	25.1µM*
O=C(CCC(=O)Nc1nnc(C2CCCCC2)s1)NCc1cccs1	0.1	14.1µM*	-3.1%	-12.2%
CC(C)(C)N1C(=O)Cc2c1nc(N)c1c(N)nc(N3CCCCC3CO)c(C#N)c21 (configuration not stated)	-0.8	-5.1%[38.3 µM]	?	25.1µM*
CCOc1cc(C2C(C(=O)c3ccco3)=C(O)C(=O)N2CCc2ccccc2)ccc1O (configuration not stated)	7.7	1.8%[38.3 µM]	-10.3%	-18.1%
CCCNC(=O)COc1nc2ccccc2nc1N1CCOCC1	/	1.5%	1.7%	/
C(=N/Nc1nnc2c(n1)[nH]c1ccccc12)/c1cccnc1	/	3.1%	-0.8%[11.4 µM]	-0.8%[11.4 µM]
SMILES	IMPase cell inh	IMPase Li cell	12-hLO inh	ALOX15B inhib
CC(C)C[C@@H](CC(=O)N[C@H](CC(=O)N[C@@H]1CCNC[C@H]1C(=O)N[C@H](CC(=O)N[C@@H](CCC(=O)O)CC(=O)O)Cc1ccccc1)C(C)C)NC(=O)[C@@H]1CNCC[C@H]1N	/	18.0%	4.3%	/
Cc1cccc2cc(C#N)c(SCC(=O)NNC(=O)Cc3ccccc3)nc12	-9.9	?	0.6%	-29.6%
Cc1ccc(C)c2nc(SCC(=O)NCc3cccs3)c(C#N)cc12	0.4	5.01µM*	9.5%	/
O=C(O)C(Cc1cccs1)C(=O)O	/	-0.3%	4.8%[11.4 µM]	0.5%[11.4 µM]
COc1ccc(CCNc2nc3ccccc3n3nnnc23)cc1OC	0.5	10µM*	-4.4%	-12.5%
COc1c2c(nc3ccccc13)O[C@H]([C@@](C)(O)CO)C2	-2.9[20.6 µM]	-2.0%	-0.3%[25.6 µM]	4.1%[25.6 µM]
C=CCOc1cccc(C2C(C(=O)c3ccco3)=C(O)C(=O)N2Cc2ccncc2)c1 (configuration not stated)	-17.0	5.3%[38.3 µM]	-10.2%	-7.7%
O=C(CSc1ncnc2c1oc1ccccc12)NCc1ccco1	?	11.2µM*	-9.8%	-14.3%
Cc1nc(N2CCOCC2)c2nc(-c3ccccc3)n(CCN(C)C)c2n1	/	-5.8%	-0.9%	31.0%
O=C(CSc1ncnc2c1oc1ccccc12)Nc1ccccc1C(F)(F)F	?	5.62µM*	-1.8%	/
N#C/C(=C/c1ccc(N2CCOCC2)o1)c1ccc(Br)cc1	-8.2	13.2%[38.3 µM]	?	10µM*
COCCOC(=O)c1ccccc1C(=O)OCCOC	/	-8.9%	4.3%	6.1%
CCc1nc(N[C@@H](Cc2c[nH]c3ccccc23)C(=O)O)c2oc3ccccc3c2n1	6.0	-8.8%[38.3 µM]	-3.6%	-0.9%
OC[C@@H]1O[C@@H](n2cnc3c(N[C@@H]4C[C@@H]5CC[C@H]4C5)ncnc32)[C@@H](O)[C@H]1O	2.6	/	-5.1%	3.0%
Cc1cccc(S(=O)(=O)c2c(N)n(/N=C/c3ccco3)c3nc4ccccc4nc23)c1	-9.3	-16.3%[38.3 µM]	?	?
CC(C)[C@H](NC(=O)CNC(=O)OC(C)(C)C)C(=O)N[C@H](C=O)C(C)C	/	-11.4%	/	/
CN(C)C1C(=O)C(C(N)=O)=C(O)[C@@]2(O)C(=O)C3=C(O)c4c(O)ccc(Cl)c4[C@@H](O)C3C[C@@H]12 (some centres not stated)	/	10µM*	/	/
COC(=O)CSc1nc2cc3c(cc2cc1C)OCO3	/	6.7%	/	/
CCCCCCCCCC(=O)N[C@@H](CN1CCOCC1)[C@@H](O)c1ccccc1	-0.3	/	-2.9%	21.6%
C=CC(C1=CC(=O)C(OC)=CC1=O)c1ccccc1 (configuration not stated)	/	24.9%	-25.2%	20µM*
Cc1ccc2cc(C#N)c(SCC(=O)NCC3CCCO3)nc2c1 (configuration not stated)	?	10µM*	-3.4%	1.0%
CCOC(=O)Cc1csc(NC(=O)NC2(C(F)(F)F)Oc3ccc(Cl)cc3O2)n1 (configuration not stated)	-1.9	11.5%[38.3 µM]	-25.3%	?
CCCCc1nc2sc3c(SCC(=O)NCc4ccco4)ncnc3c2c2c1CCC2	?	5.01µM*	-0.4%	-23.3%

Screens: PubChem BioAssay, National Center for Advancing Translational Sciences (NCATS)
